Screening data (PubChem)
A selection: hits, their analogues and other compounds. The true share with any hit is near 11%.
ALOX12 inhib: qHTS Assay for Inhibitors of 12-hLO (12-human lipoxygenase); Polyunsaturated fatty acid lipoxygenase ALOX12 (Homo sapiens), P18054; purified 12-hLO, xylenol orange hydroperoxide absorbance; Potency, µM (doses to about 57.1 µM), actives largely listed as inhibitors; 150,000 tested, 0.12% active; AID 1452, 2008; also: nearly all actives have a fitted effect of over 55% in size
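Hydroperoxide formation by human 12-lipoxygenase from 40 uM arachidonic acid was followed colorimetrically via ferric-xylenol orange complex, using the 573/405 nm absorbance ratio. Enzyme concentration was 150 nM, with 30 min reaction at room temperature.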
HPGD inh: qHTS Assay for Inhibitors of HPGD (15-Hydroxyprostaglandin Dehydrogenase); Potency, µM, actives largely listed as inhibitors; purified HPGD, NADH fluorescence kinetic, PGE2 substrate; 150,000 tested, 4.3% active; 15-hydroxyprostaglandin dehydrogenase [NAD(+)] (Homo sapiens), P15428; active = well fitted inhibition curve with a large enough effect, not every such curve was filed as active; inconclusive = small, poorly fitted or top-dose-only effect, or another doubt; inactive = no such curve, though single readings can be large or run the other way
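NADH formation kinetics: reaction with 30 uM PGE2 and 1 mM NAD+ (final), 20 nM enzyme, Tris-HCl pH 8 with Tween 20, after 15 min compound preincubation at room temperature. Fluorescence change, last versus first of five reads.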
ALDH1A1 block: qHTS Assay for Inhibitors of Aldehyde Dehydrogenase 1 (ALDH1A1); 220,000 tested, 7.3% active; Potency, µM (titrated, usually from 75.3 µM), actives largely listed as inhibitors; Purified ALDH1A1, NADH fluorescence, propionaldehyde substrate; AID 1030, 2008; active = well fitted inhibition curve with a large enough effect, not every such curve was filed as active; inconclusive = small, poorly fitted or top-dose-only effect, or another doubt; inactive = no such curve, though single readings can be large or run the other way
Target sequence (P00352 whole entry, looked up): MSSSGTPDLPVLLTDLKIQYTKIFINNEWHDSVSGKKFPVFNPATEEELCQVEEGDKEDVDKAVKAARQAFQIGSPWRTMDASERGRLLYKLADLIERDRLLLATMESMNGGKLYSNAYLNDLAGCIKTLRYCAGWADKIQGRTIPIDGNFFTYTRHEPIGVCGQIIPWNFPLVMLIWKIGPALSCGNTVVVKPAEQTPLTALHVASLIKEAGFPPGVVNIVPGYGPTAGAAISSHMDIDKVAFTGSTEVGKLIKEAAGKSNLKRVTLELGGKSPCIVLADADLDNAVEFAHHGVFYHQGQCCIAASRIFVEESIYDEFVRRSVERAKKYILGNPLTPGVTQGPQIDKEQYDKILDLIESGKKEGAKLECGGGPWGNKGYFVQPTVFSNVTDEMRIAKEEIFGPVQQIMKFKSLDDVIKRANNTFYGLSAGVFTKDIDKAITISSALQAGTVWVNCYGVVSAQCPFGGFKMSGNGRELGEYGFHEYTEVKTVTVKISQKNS
PNC inhibitor: High Content Assay for Compounds that inhibit the Assembly of the Perinucleolar Compartment | PC3M PTB-GFP, PNC prevalence imaging, 16 h; stronger effect = lower value | activity change (PNC), negative = inhibition, % at 10 µM | 140,000 tested, 3.1% active;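 active = readout at or below -70, meaning at least 70% loss of cells showing the perinucleolar compartment, a nuclear body marking cancer cells; inconclusive = readout between -30 and a set limit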
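PC3M cells stably expressing PTB-GFP, 750–1000 cells/well, treated 16 h at 37 °C with compound (23 nl of library stock), in duplicate. After paraformaldehyde fixation and Hoechst stain, imaged at 20x; PNC prevalence scored by image analysis.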
IMPase cell inh: qHTS Assay for Identifying the Cell-Membrane Permeable IMPase Inhibitors; Inositol monophosphatase 1 (Rattus norvegicus), P97697; CHO-M1 cells, IP1 accumulation, HTRF TR-FRET ratio; inhibition (IP1 accumulation), % at 46.1 µM; 120,000 tested, under 10 active; AID 901, 2007; active = well fitted curve in the direction sought with a large enough effect in the signal ratio, not every such curve was filed as active; inconclusive = small, poorly fitted or top-dose-only effect, or a change in a side signal; inactive = no such curve, though single readings can be large or run the other way; the % refers to the signal ratio;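 also: cells stimulated with carbachol in lithium chloride buffer; higher means more IMPase inhibition seen as more IP1 and lower FRET ratio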
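Carbachol-driven Gq signalling in CHO-M1 cells (2000/well) generates IP1. Compounds that block IMPase raise IP1 and so reduce the FRET signal from Eu-anti-IP1 and d2-IP1 after a 10 min room-temperature lysis.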
IMPase Li inh: qHTS Assay for Identifying the Cell-Membrane Permeable IMPase Inhibitors: Potentiation with Lithium; CHO-M1 cells, IP1 TR-FRET (IP-One), carbachol + lithium; Potency, µM (doses to about 59.4 µM), hits mostly inhibitors; 210,000 tested, 0.35% active;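 also: IP1 builds up when IMPase is blocked and the TR-FRET signal falls; nearly all actives have a fitted effect of over 50% in size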
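CHO cells stably expressing M1 receptor (2000/well, cultured 16–30 h) treated 30 min at 37C with compound plus low lithium. Cytosolic IP1 by TR-FRET (665/620 ratio and 620 channel) after 10 min lysis; AC50 by Hill fit.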
Large screens that a line does not name were inactive. Unless noted, calls follow the shape of the dose curve; as a rule, active = well fitted curve in the direction sought with a large enough effect; inconclusive = small, poorly fitted or top-dose-only effect, or another doubt; inactive = no such curve, though single readings can be large; an effect the other way counts as inactive or inconclusive.

CCOC(=O)CC(=O)CSc1nc(N)c(C#N)c(-c2ccc(Cl)cc2)c1C#N	ALDH1A1 block inconclusive (no result: HPGD inh, IMPase Li inh)
C=C(C(=O)OC)C(NC(=O)OC)c1ccccc1 (configuration not stated)	none (no result: ALOX12 inhib, PNC inhibitor, IMPase cell inh)
COc1ccc(NC(=O)N2CC3(CCN(C(=O)c4cc(C(F)(F)F)cc(C(F)(F)F)c4)CC3)C2)cc1	ALDH1A1 block inconclusive (no result: PNC inhibitor, IMPase cell inh)
C=CCC(O)c1ccccc1 (configuration not stated)	none (no result: PNC inhibitor, IMPase cell inh)
Cc1cnc(C)c(N(C)NC(=S)Nc2ccccc2)n1	PNC inhibitor -109 (no result: IMPase cell inh)
Cc1ccc(S(=O)(=O)N/N=C/c2ccc(O)c(O)c2)cc1[N+](=O)[O-]	ALDH1A1 block inconclusive (no result: ALOX12 inhib, HPGD inh, PNC inhibitor, IMPase cell inh)
CCCCNC(=S)Nc1ccc2cn[nH]c2c1	PNC inhibitor -83.7 (no result: IMPase cell inh)
COc1cc(/C=C(\C#N)c2nc3ccc(C)cc3[nH]2)c([N+](=O)[O-])cc1OC	none
O=C(O)CCc1ccc(-c2ccccc2)o1	ALDH1A1 block 3.5µM, PNC inhibitor inconclusive
N#Cc1c(-c2ccccc2Cl)cc(-c2ccccc2)nc1Br	HPGD inh 25µM (no result: IMPase cell inh)
Clc1nc(-c2cccnc2)nc2scc(-c3ccccc3)c12	HPGD inh 20µM, ALDH1A1 block inconclusive (no result: IMPase cell inh)
COCCSc1nnc(NC(=O)Cc2cccs2)s1	none
O=C(NCCCc1ccccc1)c1ccc(Br)o1	HPGD inh 25µM, ALDH1A1 block inconclusive
COC(=O)c1ccccc1S(=O)(=O)N1CCc2nc(-c3ccccc3)c3c(c2C1)CO[C@@H](C)C3	ALDH1A1 block inconclusive (no result: PNC inhibitor, IMPase cell inh)
CCCn1c(-c2ccc(F)cc2)n[nH]c1=S	HPGD inh inconclusive, ALDH1A1 block inconclusive, PNC inhibitor -121
CC/C(=N\NC(=O)c1ccc(N(C)C)cc1)c1ccccc1	ALDH1A1 block 28µM (no result: IMPase cell inh)
S=C(Nc1ccc2cn[nH]c2c1)Nc1ccccc1Cl	ALDH1A1 block 14.1µM, PNC inhibitor inconclusive (no result: IMPase cell inh)
Cc1cc(C(=O)COC(=O)c2ccc(O)cc2)c(C)n1CC1COc2ccccc2O1 (configuration not stated)	ALDH1A1 block inconclusive, PNC inhibitor -81.1 (no result: IMPase cell inh)
c1ccc(C(c2ccccc2)N2CCN(Cc3nnnn3C3CCCC3)CC2)cc1	ALDH1A1 block 11.2µM, PNC inhibitor -82.0
COCCOC(=O)c1[nH]c2c(c1C)C(=O)CC(c1ccccc1)C2 (configuration not stated)	PNC inhibitor -100
Cn1c(C(=O)N2CCN(C(=O)c3ccco3)CC2)cc2c(=O)n(C)c3ccccc3c21	ALDH1A1 block 20µM
Cc1ccc(OCC(=O)c2ccc3c(c2)CCCC3)cc1C	HPGD inh 32µM
COc1ccc(-c2nnc(SCC(=O)N3CCCCC3)o2)c(OC)c1	HPGD inh inconclusive, ALDH1A1 block inconclusive
CCC(C)Sc1nc2c(c(=O)[nH]c(=O)n2C)n1Cc1ccccc1Cl (configuration not stated)	ALDH1A1 block 1.3µM
Oc1ccc(/C=N/n2c(-c3ccco3)csc2=Nc2cccnc2)c(O)c1	none (no result: IMPase cell inh)
O=C(CSc1nnc(-c2ccncc2)o1)Nc1ccccc1Cl	PNC inhibitor -90
CCC(C)[C@H](NC(=O)N1CCN(C)CC1)C(=O)OC (some centres not stated)	PNC inhibitor inconclusive
O=C(Nc1ccccc1)Nc1cc(S(=O)(=O)N2CCOCC2)ccc1N1CCCC1	HPGD inh 14.1µM, ALDH1A1 block inconclusive, IMPase Li inh inconclusive (no result: IMPase cell inh)
COc1ccc(-c2oc3ncn4nc(COc5cccc(C)c5C)nc4c3c2-c2ccc(OC)cc2)cc1	none (no result: ALOX12 inhib, HPGD inh, ALDH1A1 block, PNC inhibitor, IMPase Li inh)
O=C(O)CSSCC(=O)O	none (no result: PNC inhibitor, IMPase cell inh)
